Our source for the Potency, outcome and activity change, positive = activation values is PubChem BioAssay (Tox21).

The target of test [1] is Thyrotropin receptor (Homo sapiens) (UniProt P16473). As to the kind of experiment: qHTS assay to identify small molecule agonists of the thyroid stimulating hormone receptor (TSHR) signaling pathway (AID 1224843; calls by dose curve; also: nearly all actives have a fitted effect of over 45% in size). The gist of the method:
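Agonist activity read as cAMP rise via d2/cryptate HTRF competition, 1 h room-temperature detection, in HEK293 cells expressing TSHR. Fifteen-point titrations, each run in triplicate, with a 30 min room-temperature incubation beforehand.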
For orientation: qHTS replaces the single test concentration by a dilution series.

Test [2] is described as follows: qHTS assay to identify small molecule agonists of H2AX (AID 1224845; active = well fitted activation curve with a large enough effect in the signal ratio in the repeat runs, not every such curve was filed as active; the % refers to the signal ratio). Put shortly:
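Phospho-H2AX Ser139 measured by HTRF (ex 320 nm; em 665 and 620 nm) after 24 hr antibody incubation. Compounds, 15 concentrations, 0.76% DMSO, were applied to CHO-K1 cells for 3hr at 37C before lysis.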

The nature of test [3]: qHTS assay to identify small molecule agonists of the hypoxia (HIF-1) signaling pathway (AID 1224846; active = well fitted activation curve with a large enough effect in the signal ratio in the repeat runs, not every such curve was filed as active; the % refers to the signal ratio). Put shortly: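 Compounds added to ME-180 cells carrying hypoxia-response-element beta-lactamase reporter (0.5% dialyzed FBS, 5 h preplating), 17 h at 37C; agonist activity detected by CCF4-AM B/G FRET read-out.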
Test [4] can be described thus: qHTS assay to identify small molecule agonists of H2AX - cell viability counter screen (AID 1224847; calls by dose curve;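 also: wild-type CHO-K1 cells; top concentration of the series differs between compounds; nearly all actives have a fitted effect of over 30% in size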). Put shortly: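 CHO-K1 cells plated overnight at 37C, then exposed 3 h at 37C to compounds at 15 concentrations (0.76% DMSO final). Viability by CellTiter-Glo luminescence after 30 min at room temperature.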
Test [5] is described as follows: qHTS assay to identify small molecule antagonists of the estrogen related receptor (ERR) signaling pathway from Tox21 library (AID 1224848). Also: nearly all actives have a fitted effect of over 50% in size. Also: potency is read from the fitted curve at half-maximal effect. The gist of the method:
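Luciferase luminescence (ONE-Glo, 30 min room temperature) was the read-out. Cells of the NTP-supplied ERR line, 2,000 per well, were given 6 h at 37 C before compound addition in DMSO and 18 h exposure at 37 C.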

The nature of test [6]: qHTS assay to identify small molecule agonists of the estrogen related receptor (ERR) signaling pathway from Tox21 library (AID 1224849; calls by dose curve; also: nearly all actives have a fitted effect of over 15% in size). The note with it: ERR reporter cell line, ONE-Glo luciferase, 18 h; at 92.4 µM (top of the series) unless noted. Put shortly: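 Luminescent agonist read-out (One-Glo, 30-minute room-temperature incubation) following 18-hour compound treatment at 37 C of the ERR cell line, which had been plated 6 hours before dosing.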

Test [7] can be described thus: qHTS RealTime-Glo MT Cell Viability Assay in HepG2 cells - 24 hour (AID 1224867). Also: nearly all actives have a fitted effect of over 50% in size. The gist of the method: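 Viability was tracked continuously by NanoLuc luminescence from prosubstrate reduced by living HepG2 cells, at successive time points over 40 h of compound exposure. Cells with reagent were preincubated 5 h at 37 °C before compound addition.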
Test [8] is described as follows: qHTS RealTime-Glo MT Cell Viability Assay in HEK293 cells - 32 hour (AID 1224868). Also: nearly all actives have a fitted effect of over 50% in size. Also: potency is read from the fitted curve at half-maximal effect. The gist of the method: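 Viability tracked continuously by luminescence as live cells reduce a prosubstrate for NanoLuc; HEK293 cells preincubated 5 h, compound-treated at 37 C, and read at 0, 8, 16, 24, 32 and 40 h.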
Test [9] can be described thus: qHTS assay to identify small molecule agonists of the hypoxia (HIF-1) signaling pathway - cell viability counter screen (AID 1224844; calls by dose curve; also: nearly all actives have a fitted effect of over 50% in size; also: potency is read from the fitted curve at half-maximal effect). The gist of the method: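 Cytotoxicity measured by CellTiter-Glo ATP luminescence in the wells also read for beta-lactamase signal. Cells were HRE-bla ME-180 (2,000/well, 0.5% dialyzed FBS), exposed to compounds for 17 h at 37C.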
Test [10] in a line: A CellTox Green Cytotoxicity Assay to monitor cytotoxicity in HEK293 cells - 0 hour (AID 1224869). Also: nearly all actives have a fitted effect of over 50% in size. The gist of the method: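 Fluorescence from a DNA-binding dye excluded by viable cells was measured repeatedly in the same HEK293 wells (600 cells/well) during continuous compound exposure at 37 C. Each assay gives one read point: 0, 8, 16, 24, 32 or 40 h.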

Values without a mark were called inactive. Inconclusive results are not listed. Calls of active or inactive are those of the source. Unless noted, calls follow the shape of the dose curve; as a rule, active = well fitted curve in the direction sought with a large enough effect in the repeat runs; inconclusive = weak or mixed curves; inactive = no such curve, though single readings can be large; an effect the other way counts as inactive or inconclusive.
% is scaled to controls: 0 for no effect and ±100 for the full control effect.

Sequence of Thyrotropin receptor (Homo sapiens) (P16473 whole entry, looked up): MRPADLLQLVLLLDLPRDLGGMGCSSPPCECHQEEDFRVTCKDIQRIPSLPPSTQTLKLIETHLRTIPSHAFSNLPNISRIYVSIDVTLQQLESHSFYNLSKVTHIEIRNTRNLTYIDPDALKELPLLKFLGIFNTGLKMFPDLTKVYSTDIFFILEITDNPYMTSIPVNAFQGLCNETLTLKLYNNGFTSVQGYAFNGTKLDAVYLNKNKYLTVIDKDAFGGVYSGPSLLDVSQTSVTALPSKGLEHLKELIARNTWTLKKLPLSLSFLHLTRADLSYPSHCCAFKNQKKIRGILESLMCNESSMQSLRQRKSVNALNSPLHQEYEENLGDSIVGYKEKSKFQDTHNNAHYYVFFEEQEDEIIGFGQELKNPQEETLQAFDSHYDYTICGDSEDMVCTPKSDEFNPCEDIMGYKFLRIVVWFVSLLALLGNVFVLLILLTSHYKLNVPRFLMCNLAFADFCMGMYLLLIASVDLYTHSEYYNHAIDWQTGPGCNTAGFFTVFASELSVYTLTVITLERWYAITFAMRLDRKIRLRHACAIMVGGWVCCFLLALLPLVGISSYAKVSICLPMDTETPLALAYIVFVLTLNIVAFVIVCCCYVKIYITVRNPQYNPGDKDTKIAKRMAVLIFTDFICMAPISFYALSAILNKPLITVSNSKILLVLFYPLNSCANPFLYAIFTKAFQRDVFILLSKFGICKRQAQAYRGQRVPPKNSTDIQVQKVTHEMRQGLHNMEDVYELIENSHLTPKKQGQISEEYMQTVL

In the case of `OCCOc1cccc(OCCO)c1`, the Potency result in test [1], in [2], in test [4], in test [5] and in [8] was “inactive” in each case. Moreover, the compound was called inactive in test [3] and in test [7]. Also, the activity change, positive = activation in test [6] is 0.271%.

`CCCCCCC/C=C/C=O`: the Potency result in [1], in test [9], in test [8] and in test [10] was “inactive” each time. Besides, in test [3], the outcome was inactive.

On to `CC1(C)C(=O)NC(=O)N1CO`, for which the Potency entry in [1], in test [2], in test [4] and in test [8] was “inactive” in each case. In addition, the call in test [3] and in [7] was inactive.

On to `CCOC(=O)CC(O)(CC(=O)OCC)C(=O)OCC`, for which the Potency entry in [1], in test [2] and in [10] was “inactive” each time. The outcome in [3] and in test [7] was inactive.

For the compound `CCCC1CCCC(=O)O1` (centres undefined), the Potency entry in [1], in test [2], in test [4], in test [8] and in test [10] was “inactive” throughout. The compound was classed as inactive in test [3] and in [7].

For `CCCCOc1ccc(N)cc1`, the Potency entry in test [1], in test [9], in test [4], in test [5] and in test [8] was “inactive” in each case. The activity change, positive = activation in test [6] was 3.06%. The compound was classed as inactive in [7].

On to `O=C(O)c1ccc(O)c(O)c1`, for which the Potency entry in test [1], in test [9], in [4], in test [8] and in test [10] was “inactive” throughout. Further, the compound was classed as inactive in test [7].

As for `C/C(=C\C(C)CC(C)CC(C)C)C1CC(=O)OC1=O` (centres undefined), the Potency result in test [1], in test [2], in test [8] and in test [10] was “inactive” in each case. Besides, the outcome in test [3] and in test [7] was inactive.

On to `CC(C(=O)O)c1ccc(/C=C2\CCCCC2=O)cc1` (centres undefined), for which the Potency result in test [1], in test [9] and in test [10] was “inactive” in each case. Moreover, the compound was called inactive in [3] and in test [7].

In the case of `O=C(O)c1cccc(C(=O)O)c1C(=O)O`, the Potency entry in test [1], in test [2], in test [8] and in [10] was “inactive” in each case. Further, the compound was called inactive in test [3] and in test [7].

As for `Oc1ccc(Oc2ccccc2)cc1`, the Potency entry in [1], in [9] and in [10] was “inactive” throughout. The compound was called inactive in test [3] and in test [7]. Further, in test [8], the Potency was 16.5 µM (active).

Regarding `O=C(N[C@@H](Cc1ccccc1)[C@@H](O)C(=O)N1C[C@@H](O)[C@@H](O)C1)c1cc2cc(Cl)ccc2[nH]1`, the Potency result in test [1], in test [2], in [4] and in test [10] was “inactive” in each case. Moreover, the result in test [3] and in [7] was inactive. The Potency in [5] was 54.5 µM (active). In addition, the activity change, positive = activation in test [6] was -40.7%.

In the case of `Clc1ccccc1-c1nc(-c2ccncc2)no1`, the Potency result in test [1], in [9] and in test [10] was “inactive” throughout. Moreover, the result in [7] was inactive.

For the compound `Sc1nc(S)nc(S)n1`, the Potency result in test [1], in test [9], in [8] and in test [10] was “inactive” each time. Besides, the result in [3] and in test [7] was inactive. In addition, in test [6], the activity change, positive = activation is -29.2% [at 42.5 µM].

Consider `CC(=O)Nc1ccn(C2COC(COC(=O)c3ccccc3)O2)c(=O)n1` (centres undefined), for which the Potency entry in [1], in [2], in test [4], in test [5], in test [8] and in test [10] was “inactive” throughout. For the same compound, the call in [3] and in test [7] was inactive. Also, the activity change, positive = activation in [6] is -13.3% [at 42.5 µM].

In the case of `O=C(O)c1c2ccccc2cc2ccccc12`, the Potency result in test [1], in test [9], in test [4] and in test [10] was “inactive” in each case. Further, the outcome in test [7] was inactive. Also, in [8], the Potency is 43.5 µM (active).

Turning to `COc1ccc(C(=O)Nc2ccccc2)cc1[N+](=O)[O-]`, the Potency entry in test [1], in test [9] and in test [10] was “inactive” in each case. In test [3], the outcome was inactive. Besides, the Potency in test [8] was 24.7 µM (active).

As for `O=C(O)COCC(=O)O`, the Potency result in test [1], in [2], in test [4] and in test [10] was “inactive” in each case. For the same compound, the compound was classed as inactive in [3] and in test [7].

For `C[C@H](CN1CCCC1)C(=O)c1ccc(C(F)(F)F)cc1`, the Potency entry in test [1], in test [2], in test [4] and in test [10] was “inactive” each time. The call in test [3] was inactive.

For the compound `CCCOC(C)=O`, the Potency result in [1], in test [2], in test [4], in test [8] and in test [10] was “inactive” throughout. Further, the compound was called inactive in test [3] and in test [7].

With `CCOc1ccccc1O`, the Potency result in test [1], in [2] and in test [10] was “inactive” each time. The outcome in test [3] and in [7] was inactive. In [8], the Potency is 1.74 µM (active).

For `CCCCCCCCCCCCSCCOCCO`, the Potency result in test [1], in [2], in test [4], in [5] and in test [8] was “inactive” throughout. Also, the result in [3] and in [7] was inactive. Further, the activity change, positive = activation in [6] is -7.91% [at 42.5 µM].

With `CC(O)CN` (centres undefined), the Potency entry in test [1], in test [2], in test [4], in [5], in [8] and in test [10] was “inactive” throughout. Besides, the outcome in test [3] and in test [7] was inactive. In addition, the activity change, positive = activation in [6] was 0.61%.

For the compound `Cc1c(N=C=O)cccc1N=C=O`, the Potency result in test [1], in test [9], in [4] and in test [10] was “inactive” each time. For the same compound, the result in test [7] was inactive.

Regarding `CC(C)C[C@H](NC(=O)[C@H](Cc1ccccc1)NC(=O)c1cnccn1)B(O)O`, the Potency result in [1] and in [10] was “inactive” in each case. The Potency in test [9] was 0.0213 µM (active); in test [5], 0.0237 µM (active); in [8], 0.0379 µM (active). In addition, the activity change, positive = activation in test [6] is -63.1% [at 42.5 µM].

For the compound `CCOc1ccc(NC(C)=O)cc1N`, the Potency result in test [1], in test [2], in test [4], in test [5], in [8] and in test [10] was “inactive” throughout. Moreover, the outcome in [3] and in test [7] was inactive. The activity change, positive = activation in test [6] was 8.88%.

With `CC(Cc1ccccc1)(NC(=O)CN)c1ccccc1` (centres undefined), the Potency entry in test [1], in test [2], in test [4], in [8] and in [10] was “inactive” each time. The compound was called inactive in [3] and in [7].
